Hits are enriched below; roughly 3.5% of the tested compounds scored in any of these assays.
PPC-1+TRAIL kill – kills PPC-1 cancer cells in the presence of TRAIL; PPC-1 cells + TRAIL, ATPLite viability luminescence; cell killing (% activity), % at 4 µM or 5 µM; 220,000 compounds, 0.41% hits; AID 1443;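 active means cell killing above 50% in the first pass at 4 µM, then a duplicate retest at 5 µM averaging 50% or more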;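 further: plate controls were cells with TRAIL plus DMSO for no effect and medium-only wells lacking cells for full effect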
TROY NFkB inh – TROY signaling inhibition; Q293 LMP1-TROYcd NF-kB luciferase reporter, 4 h; inhibition, % at 10 µM; 360,000 compounds, 0.98% hits; AID 1347056;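 active means compounds whose plate-normalised and pattern-corrected inhibition of the luciferase reporter signal at the single screening dose is 50% or more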
TRAIL sens C8 – sensitizes caspase-8 expressing cells to TRAIL | AID 624354 | NB7+C8 cells + TRAIL, ATPlite viability luminescence | inhibition (viability loss, TRAIL sensitization), % at 10 µM | 360,000 compounds, 1% hits;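 active means compounds causing at least 50% loss of cell viability in the single-dose screen, relative to plate controls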
HSP90 inh – blocks HSP90-mediated luciferase refolding in reticulocyte lysate | Rabbit reticulocyte lysate, luciferase refolding luminescence, 3 h | inhibition, % at 5.6 µM | 290,000 compounds, 0.91% hits | AID 1789;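 active means inhibition above the screen-wide mean plus 3 SD, computed separately per campaign, cut at about 16% in these data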;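 further: 0% = DMSO wells and 100% = 60 µM geldanamycin wells; inhibitors lower the luminescence because luciferase stays unfolded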
TWEAK-Fn14 inh – blocks TWEAK-Fn14 interaction in a reporter cell assay; TWEAK-stimulated Fn14 reporter cells, luciferase luminescence, 8 h; inhibition, % at 10 µM; 360,000 compounds, 2% hits; in the data active means inhibition above about 50%
Platelet DG rel – modulates dense granule release in human platelets | inhibition, %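 (compounds screened at 7.5 µM in platelet-rich plasma)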 | 300,000 compounds, 0.22% hits | human platelet-rich plasma, SFLLRN dense granule ATP release, luminescence;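 active means mean replicate score, as percent of positive control, at or above 50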
HSP90 confirm – confirmation of HSP90 inhibitors; shares compounds with HSP90 inh; rabbit reticulocyte lysate, luciferase refolding luminescence, 3 h; inhibition, % at 5.9 µM; 2,300 compounds, 64% hits; in the data active means inhibition above about 18%;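 further: 0% = vehicle wells and 100% = reference inhibitor wells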
FLuc counter – firefly luciferase inhibition, HSP90 counter-screen | AID 1847 | inhibition, % at 5.9 µM | 2,300 compounds, 48% hits | purified native firefly luciferase, luminescence | shares compounds with HSP90 inh;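 active means inhibition above the mean inhibition of all tested sample wells plus 3 SD, cut at about 10% in these data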;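 further: 0% = DMSO with luciferase and 100% = wells lacking luciferase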
Target sequence (P08659 whole entry, looked up): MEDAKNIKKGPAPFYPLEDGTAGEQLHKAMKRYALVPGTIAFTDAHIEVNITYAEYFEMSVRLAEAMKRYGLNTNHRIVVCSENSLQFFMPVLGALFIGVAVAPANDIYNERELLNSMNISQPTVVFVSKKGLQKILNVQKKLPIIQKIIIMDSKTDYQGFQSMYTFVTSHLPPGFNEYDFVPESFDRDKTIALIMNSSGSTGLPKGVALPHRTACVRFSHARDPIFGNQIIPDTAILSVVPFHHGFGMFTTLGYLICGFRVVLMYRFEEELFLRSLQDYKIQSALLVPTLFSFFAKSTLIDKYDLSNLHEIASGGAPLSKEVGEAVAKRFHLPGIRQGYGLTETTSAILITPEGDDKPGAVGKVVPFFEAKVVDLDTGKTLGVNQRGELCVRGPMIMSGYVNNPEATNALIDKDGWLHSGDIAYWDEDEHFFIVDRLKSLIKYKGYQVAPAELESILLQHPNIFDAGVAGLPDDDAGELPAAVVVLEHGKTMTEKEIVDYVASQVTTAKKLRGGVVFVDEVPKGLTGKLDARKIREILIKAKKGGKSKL
Starred values were filed as active, the others as inactive; nt = not tested or not shown; ! = not confirmed by another sample.

SMILES | PPC-1+TRAIL kill | TROY NFkB inh | TRAIL sens C8 | HSP90 inh | TWEAK-Fn14 inh | Platelet DG rel | HSP90 confirm | FLuc counter
COc1ccc(-n2sc3c(c2=S)-c2cc(OC)ccc2NC3(C)C)cc1 | -5.0 | 8.8 | 3.2 | -0.6 | 0.2 | -3.8 | nt | nt
COc1cc(C)c(CN2CCC(Cc3ccccc3)CC2)cc1C | nt | 10.3 | 5.6 | -0.4 | -6.4 | -4.9 | nt | nt
Cc1nc(-c2coc3cc(O)c(C)cc3c2=O)cs1 | 12.5 | 34.1 | 60.2* | 18.1* | 65.3* | 34.4 | 52.2* | 51.3*
COC(=O)c1ccc(/C=N/Nc2nc(-c3ccccc3)cs2)cc1 | 17.9 | -25.2 | -9.7 | 0.7 | -31.9 | 17.4 | nt | nt
O=C(Nc1ccc2oc(-c3ccccc3)nc2c1)c1cc(-n2cnnc2)ccc1Cl | 13.2 | -33.9 | 0.5 | 1.1 | 32.1 | 12.5 | nt | nt
CC(=O)c1ccc(S(=O)(=O)N2CCN(C(=O)CSc3ccc(F)cc3)CC2)cc1 | nt | 8.8 | 7.4 | 24.2* | 2.5 | -1.0 | -6.8 | -9.9
Cn1ccnc1SCc1cn2cc(Br)ccc2n1 | 12.5 | -39.8 | 17.9 | 17.8* | 31.4 | -4.3 | 39.8* | 34.0*
CC(C)C(=O)Nc1ccc2nn(-c3ccc(F)cc3)nc2c1 | nt | 34.4 | 27.2 | 24.6* | 35.7 | -2.4 | 27.6* | 19.8*
Cc1ccc(-c2nnc(NC3CCCC3)s2)cc1 | nt | -27.4 | 33.1 | 8.1 | 9.2 | -0.5 | nt | nt
CCOC(=O)C1=C(COC(=O)c2cccnc2Cl)NC(=O)NC1C (stereo not drawn) | nt | 3.2 | 1.1 | nt | -7.8 | 3.6 | nt | nt
CCNS(=O)(=O)c1ccc2nc(NC(=O)c3cccnc3)sc2c1 | 23.8 | -31.1 | 7.7 | 28.8* | 7.2 | -6.6 | 2.7 | -2.0
CC(C)Oc1ccc(C(=O)Nc2nc3ccccc3[nH]2)cc1 | nt | 82.0* | 92.0* | 83.2* | 97.7* | 34.5 | 90.5* | 84.6*
CN1CCN(c2nc(-c3ccc(C(C)(C)C)cc3)nc3ccccc23)CC1 | nt | 77.8* | 71.3* | 54.4* | 84.6* | 4.3 | 52.4* | 49.2*
Cc1nnc(N/N=C\c2ccc(-c3ccccc3[N+](=O)[O-])o2)n1N | 16.4 | 4.7 | 11.6 | 38.1* | -4.1 | 2.8 | -8.3 | -12.5
CCOc1cc(C2C3=C(CCCC3=O)OC3=C2C(=O)CCC3)cc([N+](=O)[O-])c1O | -14.2 | -0.5 | -5.8 | 31.0* | 3.4 | -2.0 | -5.2 | -6.8
Cc1ccc([N+](=O)[O-])cc1N=C1C(=O)Nc2ccccc21 | nt | 4.6 | 2.5 | 22.1* | -7.0 | 8.9 | -2.0 | -10.8
Cc1ccc(-c2nnc(N3CCCCC3)c3ccccc23)cc1S(=O)(=O)N(C)C | 6.9 | 16.4 | 8.4 | -4.0 | 18.4 | 10.5 | nt | nt
O=C1CC(C(=O)O)S/C(=N\N=C\c2ccc(Br)cc2)N1 (stereo not drawn) | 13.2 | -8.3 | 7.8 | 27.3* | 11.9 | -1.8 | 22.3* | -13.6
CN(C)CCCN(C(=O)COc1ccccc1)c1nc2ccc(F)cc2s1 | -5.1 | -14.3 | -4.6 | -0.8 | -26.6 | 0.1 | nt | nt
Cc1ccc2c(c1)COc1c3ccc(C(=O)O)cc3nn1-2 | nt | -55.8 | 34.3 | 95.8* | 81.3* | 16.4 | 94.4* | 78.7*
Cc1ccc(C)c(NC(=O)CN(C)C(=O)c2ccccc2OCc2ccccc2Cl)c1 | nt | -1.8 | 0.7 | nt | 7.7 | -2.9 | nt | nt
CCC(C)C(=O)Nc1nnc(CCc2ccccc2)s1 (stereo not drawn) | nt | -30.1 | -14.8 | 4.5 | -8.2 | -14.7 | nt | nt
COc1ccc(C(=O)NC2CCN(C(=S)Nc3cccc(C)c3)CC2)cc1 | 23.1 | 19.3 | -3.2 | 21.1* | 4.5 | -3.0 | 4.7 | -0.9
COc1cc(/C=N/Nc2ccc(Cl)c(C(=O)O)c2)ccc1OC(=O)c1ccc(F)cc1 | nt | -24.0 | -10.4 | 59.6* | -13.3 | -10.1 | 72.8* | -17.3
Cn1c2ccccc2c(=O)c2ccc(C#Cc3ccc(N)cc3)cc21 | nt | 50.2* | 32.5 | 24.3* | 15.7 | 1.0 | 31.5* | 0.4
SMILES | PPC-1+TRAIL kill | TROY NFkB inh | TRAIL sens C8 | HSP90 inh | TWEAK-Fn14 inh | Platelet DG rel | HSP90 confirm | FLuc counter
Oc1ccc(Cl)cc1CNc1cccc2cccnc12 | nt | 4.2 | 26.1 | 26.6* | 12.5 | -3.3 | 3.2 | -4.4
COc1cc(C(O)c2nc(-c3cccc(F)c3)cs2)ccc1F (stereo not drawn) | nt | -38.9 | 5.3 | nt | -7.3 | nt | nt | nt
COc1ccc([C@H]2CC(=O)C=C(c3ccc(C)c(F)c3)C2)cc1 | nt | -16.3 | -8.5 | nt | -10.6 | nt | nt | nt
O=C(Nc1ccc(S(=O)(=O)N2CCOCC2)cc1)c1cc(-c2ccccc2O)n[nH]1 | -10.1 | 26.8 | 0.3 | 3.3 | 2.8 | 1.3 | nt | nt
Cc1cc(C)nc(NC(=O)c2cc3ccccc3o2)n1 | -0.4 | -7.0 | 3.9 | 1.8 | 6.3 | 3.6 | nt | nt
O=C(O)CCC(=O)N1CC=C(c2ccccc2)CC1 | 9.2 | 9.2 | 3.5 | 9.0 | 5.3 | 2.9 | nt | nt
NS(=O)(=O)c1c(Sc2ccccc2C(=O)O)ccc2ccccc12 | nt | -8.8 | 4.4 | 23.5* | 54.2* | -3.0 | 19.8* | -16.7
COc1cccc(S(=O)(=O)N(C)C[C@H]2OCc3cnnn3CCCC(=O)N([C@H](C)CO)C[C@@H]2C)c1 | nt | -5.9 | -8.1 | nt | -11.9 | nt | nt | nt
Cc1cc(C)nc(SCC(N)=O)n1 | -15.7 | 8.0 | -7.6 | 2.1 | -8.6 | -0.5 | nt | nt
CCCN1CCC(=O)N([C@H](CSc2ccccc2)CC(C)C)CC1 | nt | 12.9 | 7.7 | 3.6 | 7.4 | -0.1 | nt | nt
C=CCn1c(C)cc(C(=O)COC(=O)CNC(=O)c2ccccc2)c1C | 1.0 | 85.4* | 0.0 | 17.4* | 89.2* | -10.2 | 5.5 | 29.4*
CCOc1ccc2c(c1)c(N=Nc1cccc(C(=O)O)c1)c(O)n2C | 1.2 | -26.4 | 0.6 | 27.2* | -41.7 | 5.8 | 30.1* | 5.7
COCCNC(=O)C1(C)CCCN(Cc2ccc(OCc3ccccc3)cc2)C1 (stereo not drawn) | nt | 10.2 | 6.0 | nt | 18.1 | nt | nt | nt
CCOC(=O)C1=CCN(S(=O)(=O)c2ccccc2Cl)C1c1ccc(C)cc1 (stereo not drawn) | nt | 11.2 | -1.5 | nt | 17.9 | nt | nt | nt
Cc1ccc(CSCC(Nc2ccc(C(=O)O)cc2[N+](=O)[O-])C(=O)O)cc1 (stereo not drawn) | -1.7 | -5.4 | -21.8 | 24.6* | 21.3 | 9.1 | -2.9 | -5.0
CN(C)c1ccc(/C=C(\C#N)c2ccccn2)cc1 | 14.2 | 74.4* | 93.9* | 65.6* | 93.6* | 33.1 | 83.9* | 78.2*
COc1ccc(C(=O)Nn2c(SCc3cccc([N+](=O)[O-])c3)nc3ccccc3c2=O)cc1 | 33.7 | 76.4* | 28.8 | 44.4* | 78.7* | -21.4 | 49.9* | 42.0*
COCCN(CCOC)Cc1cc(=O)oc2cc(OC)ccc12 | nt | -13.2 | -17.7 | nt | -4.8 | nt | nt | nt
CN(C)c1ccc(Nc2nc(N)c3ccccc3n2)cc1 | nt | 66.8* | 83.9* | 70.5* | 95.1* | 80.3* | 92.1* | 78.3*
CCn1nnc2cc(C(=O)NCCc3ccccc3F)ccc21 | nt | 31.1 | 14.1 | 42.8* | 82.3* | 15.8 | 59.2* | 38.9*
O=C(/C=C/Nc1ccc(F)c(F)c1)c1ccc(Br)cc1 | 6.3 | -46.9 | 14.9 | 4.7 | -21.2 | -5.0 | nt | nt

Screening results from PubChem BioAssay.
